# Test results: PubChem BioAssay (NCI)
# This is part of a sample that, as a whole, favours compounds with a hit. Of some 79,000 tested, about 15% had one in any assay. A number with no mark means an inactive call. Active and inactive are the calls of the source. No stated cut-off is given here; in the data, active means growth inhibition above about 70%; inactive means the rest.
# Legend:
# [1] = NCI Yeast Anticancer Drug Screen. Data for the rad50 strain (AID 155);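 further: 0% = growth of vehicle-only cultures of the same strain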; settings: S. cerevisiae rad50 strain growth inhibition, active compounds read high
# How it was run: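 Growth of the mutant yeast was measured after compound exposure and referenced to vehicle-treated cultures.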
# [2] = NCI Yeast Anticancer Drug Screen. Data for the mec2-1 strain (AID 157); settings: S. cerevisiae mec2-1 strain, active compounds read high
# How it was run: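 Each compound was tested on mec2-1 yeast, a strain altered in DNA damage repair or cell cycle control. Growth inhibition is reported relative to vehicle.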
# [3] = NCI Yeast Anticancer Drug Screen. Data for the sgs1 mgt1 strain (AID 161);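 further: 0% = growth of cultures given vehicle only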; settings: S. cerevisiae sgs1 mgt1 strain, active compounds read high
# How it was run: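 Test agents were incubated with a DNA-repair-mutant yeast strain. Growth was then read and compared against vehicle-treated controls.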
# [4] = NCI Yeast Anticancer Drug Screen. Data for the cln2 rad14 strain (AID 165);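 further: 0% = growth equal to vehicle treated cultures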; settings: S. cerevisiae cln2 rad14 strain, active compounds read high
# How it was run: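 Test compounds were added to cln2 rad14 yeast cultures; inhibition of growth was then determined by comparison with vehicle treatment.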
# [5] = NCI Yeast Anticancer Drug Screen. Data for the bub3 strain (AID 167); settings: S. cerevisiae bub3 mutant strain, active compounds read high
# How it was run: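 Whole-cell yeast assay. The mutant strain was incubated with compounds, and growth inhibition was determined by comparison with vehicle-treated cells.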
# [6] = NCI Yeast Anticancer Drug Screen. Data for the mlh1 rad18 strain (AID 175); settings: S. cerevisiae mlh1 rad18 strain growth inhibition, active compounds read high
# How it was run: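 Inhibition values reflect reduced growth of mutant yeast versus vehicle-treated controls following compound exposure; the mutations affect DNA damage repair.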
# [7] = at 5.0 µM (retest, dose inferred, filed as 0.5)
# [8] = at 50.0 µM (retest, dose inferred, filed as 5.0)
Structure (SMILES),"growth inhibition [1, 7]","growth inhibition [1, 8]",growth inhibition ([1]; at 50.0 µM),"growth inhibition [2, 7]","growth inhibition [2, 8]",growth inhibition ([2]; at 50.0 µM),"growth inhibition [3, 7]","growth inhibition [3, 8]",growth inhibition ([3]; at 50.0 µM),"growth inhibition [4, 7]","growth inhibition [4, 8]",growth inhibition ([4]; at 50.0 µM),"growth inhibition [5, 7]","growth inhibition [5, 8]",growth inhibition ([5]; at 50.0 µM),"growth inhibition [6, 7]","growth inhibition [6, 8]",growth inhibition ([6]; at 50.0 µM)
c1ccc(-c2cc(CN3CCOCC3)c(-c3ccccc3)o2)cc1,-1%,98% (active),52.8%,-6%,99% (active),51.9%,3%,99% (active),57.9%,-6%,99% (active),56.4%,1%,99% (active),55.8%,-2%,99% (active),54.1%
O=P(N=P(c1ccccc1)(c1ccccc1)c1ccccc1)(c1ccccc1)c1ccccc1,70% (active),96% (active),88% (active),60%,99% (active),91.6% (active),49%,99% (active),79% (active),40%,98% (active),92.5% (active),62%,99% (active),87.2% (active),71% (active),98% (active),88.7% (active)
CC(=O)Oc1ccc(N=[N+]([O-])c2ccc(OC(C)=O)cc2)cc1,5%,12%,1.95%,13%,40%,-2.6%,2%,19%,45.6%,10%,23%,18.4%,-4%,2%,14.7%,-1%,5%,-13%
COc1ccc(C2SC(C)C(=O)N2c2nc(-c3nc(-c4ccc(Cl)cc4)cs3)cs2)cc1 (stereo not given),42%,86% (active),45%,17%,99% (active),39.9%,5%,92% (active),69.3%,4%,99% (active),83.5% (active),-17%,99% (active),27.3%,23%,99% (active),77% (active)
CN(C)CCOc1cc2c(c3ccccc13)-c1ccccc1C2=O,93% (active),99% (active),99.7% (active),14%,99% (active),99.3% (active),20%,100% (active),99.4% (active),12%,96% (active),99% (active),6%,99% (active),99.6% (active),21%,100% (active),99.1% (active)
